Data on five compounds can be found in PubChem BioAssay.

Active and inactive are the calls of the source.

A short description of assay [1]: binders of probe aFSTL3 on microarray, primary screen, stem cell growth factor project, biochemical, small-molecule microarray, fluorescence 635/667 (AID 1064).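 Note: measures binding of the biotinylated anti-FSTL3 antibody to printed compounds.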 Particulars: higher = more signal.
A short description of assay [2]: binders from COS7 lysate, DM2A8 probe, primary screen, torsin A project, cell lysate, small-molecule microarray, fluorescence 635/667 (AID 1065). Particulars: higher = more signal, COS7 lysate expressing mutant human TOR1A.
Assay [3] can be described thus: binders of probe aFGF2 on microarray, primary screen, stem cell growth factor project, biochemical, small-molecule microarray, fluorescence 635/667 (AID 1067).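 Note: measures binding of biotinylated aFGF2 protein to printed compounds on slides; z-score merges feature fluorescence and signal-to-noise across triplicate slides.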 Particulars: higher = more signal.
A short description of assay [4]: binders of probe aFGF10 on microarray, primary screen, stem cell growth factor project, biochemical, small-molecule microarray, fluorescence 635/667 (AID 1071).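 Note: score merges 667 nm spot intensity and signal to noise from triplicate slides.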 The note with it: higher = more signal.
For assay [5], the target named is Neurogenic locus notch homolog protein 2 (Homo sapiens) (UniProt Q04721). Description: Notch2 binders on small-molecule microarrays, primary screen, biochemical, small-molecule microarray, 635 nm fluorescence, stem cell growth factors (AID 1073). Particulars: Notch2 binding, higher = more signal.
Assay [6] concerns the target Pro-neuregulin-1, membrane-bound isoform (Homo sapiens) (UniProt Q02297). As to the kind of experiment: NRG1 binders on small-molecule microarrays, primary screen, psychiatric disease protein project, biochemical, small-molecule microarray, fluorescence 635/667 (AID 1075).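 Note: score combines 667 nm spot fluorescence with signal to noise.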 Particulars: NRG1 binding, 635 nm fluorescence, higher = more signal.
In assay [7] the test system is Neuregulin-1 EGF-like domain. As to the kind of experiment: binders of neuregulin-1 EGF-like domain, primary screen, biochemical, small-molecule microarray, 635 nm fluorescence (AID 1081).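 Note: binding of the protein to compounds printed on small-molecule microarray slides.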 The note with it: small-molecule microarray binding, higher = more signal.
The nature of assay [8]: FRG1 promoter luciferase signal modulators, primary screen, FRG1 inhibition for FSHD, cell-based, C2C12 myotubes, firefly/Renilla luciferase, luminescence (AID 1084). Particulars: higher = more signal, called active from +8 up or from −8 down.
The nature of assay [9]: binders of probe aFST on microarray, primary screen, stem cell growth factor project, biochemical, small-molecule microarray, fluorescence 635/667 (AID 1086).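 Note: score merges 667 nm fluorescence with signal-to-noise of each printed compound spot.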 The note with it: higher = more signal.
Assay [10] can be described thus: binders of probe aHhip on microarray, primary screen, stem cell growth factor project, biochemical, small-molecule microarray, fluorescence 635/667 (AID 1087).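 Note: score merges spot fluorescence at 667nm with spot signal to noise ratio.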 Particulars: higher = more signal.
The test system of assay [11] is PRMT1 (protein arginine N-methyltransferase 1). As to the kind of experiment: PRMT1 binders on small-molecule microarrays, primary screen, biochemical, small-molecule microarray, 635 nm fluorescence (AID 1088).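 Note: binding of Prmt1 protein to compounds spotted on small-molecule microarray slides.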 The note with it: small-molecule microarray binding, higher = more signal.
Assay [12] in a line: yeast growth modulation, basal conditions, primary screen, YJM789 clinical isolate, OD600, 24 h (AID 1089).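 Note: growth of clinical yeast isolate S. cerevisiae YJM 789 seeded 1000 cells per well; test concentration not given here.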 Particulars: S. cerevisiae YJM789 growth, higher = more signal, called active from +8 up or from −8 down.
Assay [13] can be described thus: fission yeast growth modulation, primary screen, strain 972, OD600, 24 h, no modulator (AID 1090).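 Note: basal condition with compound alone and no growth modifier present; test concentration not given here.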 Particulars: S. pombe 972 growth, higher = more signal, called active from +8 up or from −8 down.
Assay [14] in a line: S. cerevisiae growth modulation with rapamycin, primary screen, strain BY4716, OD600, 96 h (AID 1091). Note: test concentration not given here. Particulars: higher = more signal, called active from +8 up or from −8 down.
Assay [15] deals with Torsin-1A-interacting protein 2 (Homo sapiens) (UniProt Q8NFQ8). Description: LULL1 binders on small-molecule microarray, primary screen, cell lysate, human LULL1 lysate, 635/667 nm fluorescence (AID 1092).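 Note: probe is lysate of COS7 cells overexpressing human LULL1; score merges per-feature 667 nm fluorescence with signal-to-noise.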 The note with it: hLULL1 lysate binding, 635 nm fluorescence, higher = more signal.
Assay [16] in a line: E. coli growth modulation, two-sided OD650, primary screen, E. coli filamentation project, strain DRC41, 24 h (AID 1093).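 Note: MC1000 strain lacking acrAB efflux and sulA so SOS filamentation is blocked; test concentration not given here.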 The note with it: OD650, 24 h, higher = more signal, called active from +8 up or from −8 down.
Assay [17] can be described thus: small-molecule microarray binders of probe aLefty2, primary screen, biochemical, biotinylated probe, 635/667 nm fluorescence (AID 1094).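 Note: score merges spot fluorescence near 667 nm with spot signal-to-noise ratio.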 Particulars: higher = more signal.
Assay [18] has as its system Noggin (protein binding on small-molecule microarray). As to the kind of experiment: Noggin binders on small-molecule microarray, primary screen, biochemical, 635/667 nm fluorescence (AID 1095).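 Note: score merges 667 nm feature fluorescence with signal to noise over triplicate slides.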 The note with it: 635 nm fluorescence, higher = more signal.
The target in assay [19] is Neurogenic locus notch homolog protein 3 (Homo sapiens) (UniProt Q9UM47). Description: NOTCH3 binders on small-molecule microarray, primary screen, biochemical, 635/667 nm fluorescence (AID 1096). The note with it: NOTCH3 binding, 635 nm fluorescence, higher = more signal.
A short description of assay [20]: small-molecule microarray binders of probe aEGFR, primary screen, biochemical, biotinylated probe, 635/667 nm fluorescence (AID 1097).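 Note: probe is a biotinylated anti-EGFR antibody binding compounds printed on slides; score combines fluorescence near 667 nm and signal to noise of each spot.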 Particulars: higher = more signal.

Chain of Neurogenic locus notch homolog protein 3 (Homo sapiens) (Q9UM47 whole entry, looked up): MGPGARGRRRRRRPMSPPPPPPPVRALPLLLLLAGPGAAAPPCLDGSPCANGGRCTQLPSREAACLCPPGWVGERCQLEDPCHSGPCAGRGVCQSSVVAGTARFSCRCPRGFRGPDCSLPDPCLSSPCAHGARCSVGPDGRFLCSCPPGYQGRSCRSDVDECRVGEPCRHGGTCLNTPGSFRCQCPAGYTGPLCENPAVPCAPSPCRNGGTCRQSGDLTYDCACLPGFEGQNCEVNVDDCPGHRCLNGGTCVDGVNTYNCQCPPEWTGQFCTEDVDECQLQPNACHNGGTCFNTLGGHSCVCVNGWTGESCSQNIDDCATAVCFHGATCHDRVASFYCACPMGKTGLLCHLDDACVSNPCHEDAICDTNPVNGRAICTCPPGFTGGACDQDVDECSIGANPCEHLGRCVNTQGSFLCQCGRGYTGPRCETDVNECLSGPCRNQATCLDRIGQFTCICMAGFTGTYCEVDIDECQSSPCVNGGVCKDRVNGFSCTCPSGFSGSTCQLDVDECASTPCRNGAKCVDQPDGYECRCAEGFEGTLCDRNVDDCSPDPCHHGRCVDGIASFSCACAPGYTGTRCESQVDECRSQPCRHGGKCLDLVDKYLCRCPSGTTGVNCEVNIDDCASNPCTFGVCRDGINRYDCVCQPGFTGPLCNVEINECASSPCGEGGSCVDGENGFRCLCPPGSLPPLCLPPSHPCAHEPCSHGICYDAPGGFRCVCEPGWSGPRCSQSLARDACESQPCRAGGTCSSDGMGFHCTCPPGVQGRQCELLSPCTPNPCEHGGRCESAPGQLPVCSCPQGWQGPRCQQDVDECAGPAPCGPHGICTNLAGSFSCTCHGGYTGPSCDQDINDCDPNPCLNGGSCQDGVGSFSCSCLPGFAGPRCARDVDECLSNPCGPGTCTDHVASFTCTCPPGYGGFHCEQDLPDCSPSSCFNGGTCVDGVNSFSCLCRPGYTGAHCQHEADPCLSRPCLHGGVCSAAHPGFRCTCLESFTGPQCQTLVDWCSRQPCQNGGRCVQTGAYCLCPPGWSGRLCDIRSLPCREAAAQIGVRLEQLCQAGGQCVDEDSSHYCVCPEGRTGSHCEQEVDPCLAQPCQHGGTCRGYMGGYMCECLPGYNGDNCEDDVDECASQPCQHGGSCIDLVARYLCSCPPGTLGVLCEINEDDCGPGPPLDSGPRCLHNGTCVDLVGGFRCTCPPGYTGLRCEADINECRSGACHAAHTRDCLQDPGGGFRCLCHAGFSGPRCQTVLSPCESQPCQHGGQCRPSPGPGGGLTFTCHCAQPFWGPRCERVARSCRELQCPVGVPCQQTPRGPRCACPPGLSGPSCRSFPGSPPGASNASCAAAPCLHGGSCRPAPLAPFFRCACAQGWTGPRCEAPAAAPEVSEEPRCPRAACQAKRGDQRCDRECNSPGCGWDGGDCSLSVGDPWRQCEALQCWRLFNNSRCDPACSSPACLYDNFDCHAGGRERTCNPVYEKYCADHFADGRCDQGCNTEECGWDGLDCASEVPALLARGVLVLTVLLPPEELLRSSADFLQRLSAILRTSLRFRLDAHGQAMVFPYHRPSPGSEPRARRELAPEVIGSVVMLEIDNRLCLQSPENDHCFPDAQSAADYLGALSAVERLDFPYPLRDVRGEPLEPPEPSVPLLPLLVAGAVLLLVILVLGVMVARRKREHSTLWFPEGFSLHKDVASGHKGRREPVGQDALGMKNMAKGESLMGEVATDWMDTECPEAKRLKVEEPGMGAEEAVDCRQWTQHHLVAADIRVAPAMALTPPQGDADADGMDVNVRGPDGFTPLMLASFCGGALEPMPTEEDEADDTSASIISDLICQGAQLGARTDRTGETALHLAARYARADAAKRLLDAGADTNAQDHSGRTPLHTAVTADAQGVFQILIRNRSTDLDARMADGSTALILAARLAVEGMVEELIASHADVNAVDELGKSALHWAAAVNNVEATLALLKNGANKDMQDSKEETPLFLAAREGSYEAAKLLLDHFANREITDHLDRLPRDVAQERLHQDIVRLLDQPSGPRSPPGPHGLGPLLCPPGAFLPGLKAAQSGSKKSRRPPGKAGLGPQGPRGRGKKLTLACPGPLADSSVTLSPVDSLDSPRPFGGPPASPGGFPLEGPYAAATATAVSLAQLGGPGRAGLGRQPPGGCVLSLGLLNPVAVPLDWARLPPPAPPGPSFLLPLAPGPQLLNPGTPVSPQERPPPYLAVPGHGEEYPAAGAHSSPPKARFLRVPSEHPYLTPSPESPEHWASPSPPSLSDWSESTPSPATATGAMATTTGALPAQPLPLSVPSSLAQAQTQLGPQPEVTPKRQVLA
Chain of Neurogenic locus notch homolog protein 2 (Homo sapiens) (Q04721 whole entry, looked up, canonical isoform): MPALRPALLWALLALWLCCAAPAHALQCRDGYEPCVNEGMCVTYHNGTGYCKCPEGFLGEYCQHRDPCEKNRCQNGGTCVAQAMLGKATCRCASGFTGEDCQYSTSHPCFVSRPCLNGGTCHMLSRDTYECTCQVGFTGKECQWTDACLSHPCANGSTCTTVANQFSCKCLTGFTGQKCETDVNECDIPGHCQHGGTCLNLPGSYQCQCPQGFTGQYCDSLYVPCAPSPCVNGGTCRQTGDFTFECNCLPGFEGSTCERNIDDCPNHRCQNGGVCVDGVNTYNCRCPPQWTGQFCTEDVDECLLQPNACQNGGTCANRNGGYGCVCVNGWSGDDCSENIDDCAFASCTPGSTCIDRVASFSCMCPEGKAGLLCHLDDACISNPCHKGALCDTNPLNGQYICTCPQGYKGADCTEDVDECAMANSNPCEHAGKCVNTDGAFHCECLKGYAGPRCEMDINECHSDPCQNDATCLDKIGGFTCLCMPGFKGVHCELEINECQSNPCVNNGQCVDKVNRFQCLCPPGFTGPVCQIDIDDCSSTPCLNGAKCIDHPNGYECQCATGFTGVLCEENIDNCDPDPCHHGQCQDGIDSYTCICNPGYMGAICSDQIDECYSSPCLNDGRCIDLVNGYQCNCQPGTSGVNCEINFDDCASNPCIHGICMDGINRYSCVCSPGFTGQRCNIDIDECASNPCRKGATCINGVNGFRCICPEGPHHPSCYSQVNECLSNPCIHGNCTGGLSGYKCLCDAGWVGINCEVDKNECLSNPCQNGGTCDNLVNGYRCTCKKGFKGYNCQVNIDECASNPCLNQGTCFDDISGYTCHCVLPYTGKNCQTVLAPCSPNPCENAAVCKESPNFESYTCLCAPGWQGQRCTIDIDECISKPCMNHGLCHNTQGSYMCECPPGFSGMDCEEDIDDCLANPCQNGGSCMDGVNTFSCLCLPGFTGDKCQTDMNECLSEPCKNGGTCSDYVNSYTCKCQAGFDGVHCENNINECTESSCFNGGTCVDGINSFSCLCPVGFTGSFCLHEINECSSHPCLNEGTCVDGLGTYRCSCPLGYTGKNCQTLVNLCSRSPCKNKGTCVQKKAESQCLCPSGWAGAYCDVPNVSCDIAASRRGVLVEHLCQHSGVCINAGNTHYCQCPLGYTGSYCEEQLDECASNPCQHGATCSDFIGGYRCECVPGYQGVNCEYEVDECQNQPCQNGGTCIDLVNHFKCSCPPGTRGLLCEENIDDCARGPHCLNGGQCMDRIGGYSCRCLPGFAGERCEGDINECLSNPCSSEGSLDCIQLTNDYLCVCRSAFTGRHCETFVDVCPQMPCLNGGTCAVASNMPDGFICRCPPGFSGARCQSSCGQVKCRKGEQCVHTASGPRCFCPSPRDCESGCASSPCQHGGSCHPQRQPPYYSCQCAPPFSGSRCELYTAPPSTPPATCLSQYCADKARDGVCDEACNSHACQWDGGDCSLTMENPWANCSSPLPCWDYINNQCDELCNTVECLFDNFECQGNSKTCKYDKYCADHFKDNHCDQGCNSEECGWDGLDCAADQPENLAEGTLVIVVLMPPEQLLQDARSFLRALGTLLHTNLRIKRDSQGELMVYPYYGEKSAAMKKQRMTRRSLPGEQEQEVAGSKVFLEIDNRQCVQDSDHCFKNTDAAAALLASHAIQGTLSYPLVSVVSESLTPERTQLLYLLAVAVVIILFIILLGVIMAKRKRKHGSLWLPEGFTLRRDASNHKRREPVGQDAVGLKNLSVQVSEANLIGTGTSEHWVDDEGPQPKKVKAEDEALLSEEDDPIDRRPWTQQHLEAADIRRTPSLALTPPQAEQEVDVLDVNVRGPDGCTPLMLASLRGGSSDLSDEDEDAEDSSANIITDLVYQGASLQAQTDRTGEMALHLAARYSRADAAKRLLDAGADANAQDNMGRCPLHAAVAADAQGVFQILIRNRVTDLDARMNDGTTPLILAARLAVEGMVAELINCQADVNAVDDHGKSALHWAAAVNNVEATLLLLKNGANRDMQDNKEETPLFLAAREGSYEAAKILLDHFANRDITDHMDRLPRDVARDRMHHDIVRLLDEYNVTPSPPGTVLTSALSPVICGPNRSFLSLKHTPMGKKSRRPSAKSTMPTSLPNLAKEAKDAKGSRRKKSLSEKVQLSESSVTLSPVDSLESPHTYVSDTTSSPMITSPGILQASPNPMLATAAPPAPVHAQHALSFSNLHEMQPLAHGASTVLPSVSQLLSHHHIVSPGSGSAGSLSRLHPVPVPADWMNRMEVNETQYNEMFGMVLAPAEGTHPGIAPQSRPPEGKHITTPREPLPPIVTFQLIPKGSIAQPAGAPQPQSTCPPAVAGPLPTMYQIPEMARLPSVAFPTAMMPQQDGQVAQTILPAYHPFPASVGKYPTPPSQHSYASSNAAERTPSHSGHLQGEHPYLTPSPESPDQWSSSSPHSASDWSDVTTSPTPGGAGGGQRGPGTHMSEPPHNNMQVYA

As to `CN(C)CCCNC(=O)[C@@H]1c2ccccc2C(=O)N(Cc2ccccc2C(F)(F)F)[C@H]1c1ccc(CO)cc1`, the composite z-score was 1 in [1]; -0.335 in assay [2]; -0.0416 in assay [3]; -0.702 in assay [4]; -1.03 in assay [5]; 1.01 in assay [6]. Further, the composite z-score in assay [7] is -0.23; in assay [9] it was -0.0464; in assay [10] it was -0.149; in [11], 0.986; in assay [15], 0.767; in assay [17] it was 0.0518. The figures for the composite z-score in assay [18], in assay [19] and in assay [20] were -0.396, -0.704 and -0.213, respectively. The z-score in [8] was -1.28 (inactive); in assay [12], 0.0389 (inactive); in assay [13], -1.28 (inactive); in [14], -0.461 (inactive); in [16], 1.53 (inactive).

Regarding `COC(=O)[C@@]1(Cc2ccccc2)[C@H]2c3cc(C(=O)N4CCCC4)n(Cc4ccc(OC)c(OC)c4)c3C[C@H]2CN1C(=O)c1ccccc1`, the composite z-score stood at 0.439 in [1]; 0.411 in assay [2]; 0.141 in assay [3]; 0.605 in assay [4]; 1.77 in assay [5]; 2.16 in assay [6]. The composite z-score in assay [7] was found to be 1.4; in assay [9] it was 1.88; in assay [10], 0.857; in assay [11], 0.632; in assay [15], 3.5; in assay [17], 0.666. Also, the composite z-score was 0.0245 in assay [18], 1.14 in assay [19] and 0.403 in assay [20]. Also, the z-score in assay [8] was 0.626 (inactive); in assay [12], 0.49 (inactive); in assay [13] it was 1.06 (inactive); in assay [14], 1.45 (inactive); in [16], -0.0046 (inactive).

`OCCCC1=CC(c2ccc(CN3CCCC3)cc2)N(Cc2cccc(OC(F)(F)F)c2)CC1` (stereo not given): the composite z-score in assay [1] was 0.373; in assay [2], 0.134; in [3], -0.0853; in [4], 0.0263; in assay [5], -0.546; in assay [6] it was 0.0603. The composite z-score is 0.0735 in [7]; -0.176 in assay [9]; -0.236 in assay [10]; -0.688 in [11]; 0.203 in assay [15]; 0.0029 in assay [17]. Further, the composite z-score in assay [18] was 0.123; in assay [19] it was -0.752; in assay [20], -0.181. Besides, the z-score in assay [8] was 0.372 (inactive); in assay [12] it was -2.01 (inactive); in [13], -14.9 (active); in [14], -2.62 (inactive); in assay [16], -0.987 (inactive).

For the compound `COC(=O)C(CC#Cc1ccc2c(c1)[C@]1(C(=O)N2)[C@H](C(=O)N2CCc3cc(OC)c(OC)cc3C2)[C@H]2C(=O)O[C@H](c3ccccc3)[C@H](c3ccccc3)N2[C@@H]1c1ccccc1OCCO)C(=O)OC`, the composite z-score in assay [1] is -0.385; in [2] it was 1.03; in assay [3], -0.0037; in assay [4], 0.738; in assay [5], 1.15; in assay [6], 1.67. In addition, the composite z-score is 1.25 in [7]; 0.529 in assay [9]; -0.0346 in [10]; 1.54 in [11]; 3.06 in assay [15]; -0.0862 in assay [17]. In addition, the composite z-score worked out at 1.36 in assay [18], 1.07 in assay [19] and 0.0457 in assay [20]. The z-score is 1.31 (inactive) in assay [8]; 2.06 (inactive) in [12]; 1.54 (inactive) in assay [13]; 3.78 (inactive) in assay [14]; 0.49 (inactive) in [16].

On to `O=C1[C@H]2C=C(I)[C@H](C[C@@H]2c2ccccc2)[C@@]12CO2`, for which the composite z-score in [1] was -0.372; in assay [2] it was -0.0809; in assay [3], -0.104; in assay [4], -0.142; in [5] it was 0.0878; in assay [6], -0.165. In addition, the composite z-score is -0.507 in assay [7]; 0.281 in assay [9]; -0.214 in assay [10]; 0.298 in assay [11]; -0.0459 in [15]; -0.238 in assay [17]. Further, the composite z-score in [18] was 0.355; in assay [19], -0.183; in [20], -0.139. Moreover, the z-score is 1.55 (inactive) in [8]; -3.2 (inactive) in [12]; -19.3 (active) in assay [13]; -2.84 (inactive) in assay [14]; -0.924 (inactive) in [16].
